{"source": "paper PMC11006913", "assay_in_all_cases": "PBM; 200 nM protein, PBS", "conditions_in_all_cases": "dsDNA, one strand shown", "key": {"NKX2-5 [1]": {"target": "NKX2-5 (Homo sapiens, UniProt P52952 125-210, R139K)", "sequence (P52952 125-210 R139K)": "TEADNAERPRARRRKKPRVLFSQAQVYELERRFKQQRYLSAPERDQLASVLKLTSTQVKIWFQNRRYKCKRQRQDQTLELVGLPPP"}, "NKX2-4 [2]": {"target": "T1, NKX2-4 (Homo sapiens, UniProt Q9H2Z4 175-261, P217L)", "T1 sequence": "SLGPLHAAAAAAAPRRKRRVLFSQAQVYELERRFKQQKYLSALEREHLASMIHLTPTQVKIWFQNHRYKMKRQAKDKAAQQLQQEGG"}, "NKX2-4 [3]": {"target": "T2, NKX2-4 (Homo sapiens, UniProt Q9H2Z4 175-261, T231S)", "T2 sequence": "T1 sequence with L43P, T57S"}, "NKX2-4 [4]": {"target": "T3, NKX2-4 (Homo sapiens, UniProt Q9H2Z4 175-261)", "T3 sequence": "T1 sequence with L43P"}, "NKX2-6 [5]": {"target": "T4, NKX2-6 (Homo sapiens, UniProt A6NCS4 118-204, R150C)", "T4 sequence": "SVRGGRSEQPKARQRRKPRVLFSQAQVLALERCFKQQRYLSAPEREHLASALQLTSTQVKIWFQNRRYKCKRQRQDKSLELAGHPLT"}, "NKX2-6 [6]": {"target": "T5, NKX2-6 (Homo sapiens, UniProt A6NCS4 118-204)", "T5 sequence": "T4 sequence with C33R"}, "NKX2-4 [7]": {"target": "T6, NKX2-4 (Homo sapiens, UniProt Q9H2Z4 175-261, R246Q)", "T6 sequence": "T1 sequence with L43P, R72Q"}, "NKX2-6 [8]": {"target": "T7, NKX2-6 (Homo sapiens, UniProt A6NCS4 118-204, F151L)", "T7 sequence": "T4 sequence with C33R, F34L"}, "NKX2-5 [9]": {"target": "NKX2-5 (Homo sapiens, UniProt P52952 125-210)", "sequence (P52952 125-210)": "as the sequence (P52952 125-210 R139K) above, with K15R counted along it"}, "VENTX [10]": {"target": "T8, VENTX (Homo sapiens, UniProt O95231 78-163, R121Q)", "T8 sequence": "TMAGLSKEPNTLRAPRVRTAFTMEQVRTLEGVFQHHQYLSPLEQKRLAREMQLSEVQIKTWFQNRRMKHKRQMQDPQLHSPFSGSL"}, "VENTX [11]": {"target": "T9, VENTX (Homo sapiens, UniProt O95231 78-163)", "T9 sequence": "T8 sequence with Q44R"}, "VENTX [12]": {"target": "T10, VENTX (Homo sapiens, UniProt O95231 78-163, Y115F)", "T10 sequence": "T8 sequence with Y38F, Q44R"}, "ALX1 [13]": {"target": "ALX1 (Homo sapiens, UniProt Q15699 118-204, L144V)", "sequence (Q15699 118-204 L144V)": "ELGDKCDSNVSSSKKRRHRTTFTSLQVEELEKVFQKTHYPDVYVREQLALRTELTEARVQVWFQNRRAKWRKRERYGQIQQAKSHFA"}, "ALX1 [14]": {"target": "ALX1 (Homo sapiens, UniProt Q15699 118-204, L144R)", "sequence (Q15699 118-204 L144R)": "as the sequence (Q15699 118-204 L144V) above, with V27R counted along it"}, "ALX1 [15]": {"target": "ALX1 (Homo sapiens, UniProt Q15699 118-204)", "sequence (Q15699 118-204)": "as the sequence (Q15699 118-204 L144V) above, with V27L counted along it"}, "HOXB9": {"target": "HOXB9 (Homo sapiens, UniProt P17482 171-250, R186Q)", "sequence (P17482 171-250 R186Q)": "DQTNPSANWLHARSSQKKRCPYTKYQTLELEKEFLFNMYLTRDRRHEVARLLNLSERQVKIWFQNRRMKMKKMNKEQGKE"}, "NKX3-2 [16]": {"target": "NKX3-2 (Homo sapiens, UniProt P78367 192-278, P234S)", "sequence (P78367 192-278 P234S)": "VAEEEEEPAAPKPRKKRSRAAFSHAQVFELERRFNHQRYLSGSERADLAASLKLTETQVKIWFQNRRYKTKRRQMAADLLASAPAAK"}, "NKX3-2 [17]": {"target": "NKX3-2 (Homo sapiens, UniProt P78367 192-278)", "sequence (P78367 192-278)": "as the sequence (P78367 192-278 P234S) above, with S43P counted along it"}}, "note": "Positions count from the first letter of the chain named."}
{"sequence": "CACTTGAA", "values": [{"measurement": "binding signal", "setting": "NKX2-5 [1]", "result": "13.2 upbm affinity estimate (log intensity, higher = more binding, comparable within an allelic series)"}, {"measurement": "binding signal", "setting": "NKX2-4 [2]", "result": "12.8 upbm affinity estimate (log intensity, higher = more binding, comparable within an allelic series)"}, {"measurement": "binding signal", "setting": "NKX2-4 [3]", "result": "13.3 upbm affinity estimate (log intensity, higher = more binding, comparable within an allelic series)"}, {"measurement": "binding signal", "setting": "NKX2-4 [4]", "result": "12.7 upbm affinity estimate (log intensity, higher = more binding, comparable within an allelic series)"}, {"measurement": "binding signal", "setting": "NKX2-6 [5]", "result": "12.2 upbm affinity estimate (log intensity, higher = more binding, comparable within an allelic series)"}, {"measurement": "binding signal", "setting": "NKX2-6 [6]", "result": "13.9 upbm affinity estimate (log intensity, higher = more binding, comparable within an allelic series)"}, {"measurement": "binding signal", "setting": "NKX2-4 [7]", "result": "13.5 upbm affinity estimate (log intensity, higher = more binding, comparable within an allelic series)"}, {"measurement": "binding signal", "setting": "NKX2-6 [8]", "result": "11.4 upbm affinity estimate (log intensity, higher = more binding, comparable within an allelic series)"}, {"measurement": "binding signal", "setting": "NKX2-5 [9]", "result": "13.2 upbm affinity estimate (log intensity, higher = more binding, comparable within an allelic series)"}]}
{"sequence": "CCGGTGGC", "values": [{"measurement": "binding signal", "setting": "NKX2-5 [1]", "result": "8.61 upbm affinity estimate (log intensity, higher = more binding, comparable within an allelic series)"}, {"measurement": "binding signal", "setting": "VENTX [10]", "result": "7.92 upbm affinity estimate (log intensity, higher = more binding, comparable within an allelic series)"}, {"measurement": "binding signal", "setting": "VENTX [11]", "result": "8.15 upbm affinity estimate (log intensity, higher = more binding, comparable within an allelic series)"}, {"measurement": "binding signal", "setting": "VENTX [12]", "result": "8 upbm affinity estimate (log intensity, higher = more binding, comparable within an allelic series)"}, {"measurement": "binding signal", "setting": "ALX1 [13]", "result": "6.52 upbm affinity estimate (log intensity, higher = more binding, comparable within an allelic series)"}, {"measurement": "binding signal", "setting": "ALX1 [14]", "result": "6.41 upbm affinity estimate (log intensity, higher = more binding, comparable within an allelic series)"}, {"measurement": "binding signal", "setting": "ALX1 [15]", "result": "6.47 upbm affinity estimate (log intensity, higher = more binding, comparable within an allelic series)"}, {"measurement": "binding signal", "setting": "NKX2-5 [9]", "result": "8.93 upbm affinity estimate (log intensity, higher = more binding, comparable within an allelic series)"}]}
{"sequence": "CTACTTGA", "values": [{"measurement": "binding signal", "setting": "NKX2-5 [1]", "result": "12.3 upbm affinity estimate (log intensity, higher = more binding, comparable within an allelic series)"}, {"measurement": "binding signal", "setting": "NKX2-4 [2]", "result": "12.6 upbm affinity estimate (log intensity, higher = more binding, comparable within an allelic series)"}, {"measurement": "binding signal", "setting": "NKX2-4 [3]", "result": "13 upbm affinity estimate (log intensity, higher = more binding, comparable within an allelic series)"}, {"measurement": "binding signal", "setting": "NKX2-4 [4]", "result": "12.4 upbm affinity estimate (log intensity, higher = more binding, comparable within an allelic series)"}, {"measurement": "binding signal", "setting": "NKX2-6 [5]", "result": "11.6 upbm affinity estimate (log intensity, higher = more binding, comparable within an allelic series)"}, {"measurement": "binding signal", "setting": "NKX2-6 [6]", "result": "13.3 upbm affinity estimate (log intensity, higher = more binding, comparable within an allelic series)"}, {"measurement": "binding signal", "setting": "NKX2-4 [7]", "result": "13.1 upbm affinity estimate (log intensity, higher = more binding, comparable within an allelic series)"}, {"measurement": "binding signal", "setting": "NKX2-6 [8]", "result": "10.5 upbm affinity estimate (log intensity, higher = more binding, comparable within an allelic series)"}, {"measurement": "binding signal", "setting": "NKX2-5 [9]", "result": "12.3 upbm affinity estimate (log intensity, higher = more binding, comparable within an allelic series)"}]}
{"sequence": "GTCAAGTA", "values": [{"measurement": "binding signal", "setting": "NKX2-5 [1]", "result": "12.3 upbm affinity estimate (log intensity, higher = more binding, comparable within an allelic series)"}, {"measurement": "binding signal", "setting": "NKX2-4 [2]", "result": "12.5 upbm affinity estimate (log intensity, higher = more binding, comparable within an allelic series)"}, {"measurement": "binding signal", "setting": "NKX2-4 [3]", "result": "12.8 upbm affinity estimate (log intensity, higher = more binding, comparable within an allelic series)"}, {"measurement": "binding signal", "setting": "NKX2-4 [4]", "result": "12.3 upbm affinity estimate (log intensity, higher = more binding, comparable within an allelic series)"}, {"measurement": "binding signal", "setting": "NKX2-6 [6]", "result": "13.4 upbm affinity estimate (log intensity, higher = more binding, comparable within an allelic series)"}, {"measurement": "binding signal", "setting": "NKX2-4 [7]", "result": "13 upbm affinity estimate (log intensity, higher = more binding, comparable within an allelic series)"}, {"measurement": "binding signal", "setting": "NKX2-6 [8]", "result": "10.5 upbm affinity estimate (log intensity, higher = more binding, comparable within an allelic series)"}, {"measurement": "binding signal", "setting": "NKX2-5 [9]", "result": "12.2 upbm affinity estimate (log intensity, higher = more binding, comparable within an allelic series)"}]}
{"sequence": "CTGGCCAG", "values": [{"measurement": "binding signal", "setting": "NKX2-5 [1]", "result": "8.81 upbm affinity estimate (log intensity, higher = more binding, comparable within an allelic series)"}, {"measurement": "binding signal", "setting": "VENTX [10]", "result": "8.26 upbm affinity estimate (log intensity, higher = more binding, comparable within an allelic series)"}, {"measurement": "binding signal", "setting": "VENTX [11]", "result": "8.37 upbm affinity estimate (log intensity, higher = more binding, comparable within an allelic series)"}, {"measurement": "binding signal", "setting": "VENTX [12]", "result": "8.37 upbm affinity estimate (log intensity, higher = more binding, comparable within an allelic series)"}, {"measurement": "binding signal", "setting": "NKX2-5 [9]", "result": "8.9 upbm affinity estimate (log intensity, higher = more binding, comparable within an allelic series)"}]}
{"sequence": "TAAGTGTA", "values": [{"measurement": "binding signal", "setting": "NKX2-5 [1]", "result": "12.5 upbm affinity estimate (log intensity, higher = more binding, comparable within an allelic series)"}, {"measurement": "binding signal", "setting": "NKX2-4 [2]", "result": "12.4 upbm affinity estimate (log intensity, higher = more binding, comparable within an allelic series)"}, {"measurement": "binding signal", "setting": "NKX2-4 [3]", "result": "12.8 upbm affinity estimate (log intensity, higher = more binding, comparable within an allelic series)"}, {"measurement": "binding signal", "setting": "NKX2-4 [4]", "result": "12.3 upbm affinity estimate (log intensity, higher = more binding, comparable within an allelic series)"}, {"measurement": "binding signal", "setting": "NKX2-6 [5]", "result": "11.7 upbm affinity estimate (log intensity, higher = more binding, comparable within an allelic series)"}, {"measurement": "binding signal", "setting": "NKX2-6 [6]", "result": "13.4 upbm affinity estimate (log intensity, higher = more binding, comparable within an allelic series)"}, {"measurement": "binding signal", "setting": "NKX2-4 [7]", "result": "12.9 upbm affinity estimate (log intensity, higher = more binding, comparable within an allelic series)"}, {"measurement": "binding signal", "setting": "NKX2-6 [8]", "result": "10.9 upbm affinity estimate (log intensity, higher = more binding, comparable within an allelic series)"}, {"measurement": "binding signal", "setting": "NKX2-5 [9]", "result": "12.4 upbm affinity estimate (log intensity, higher = more binding, comparable within an allelic series)"}]}
{"sequence": "CCAGCCAG", "values": [{"measurement": "binding signal", "setting": "NKX2-5 [1]", "result": "8.68 upbm affinity estimate (log intensity, higher = more binding, comparable within an allelic series)"}, {"measurement": "binding signal", "setting": "HOXB9", "result": "8.39 upbm affinity estimate (log intensity, higher = more binding, comparable within an allelic series)"}, {"measurement": "binding signal", "setting": "NKX2-5 [9]", "result": "8.64 upbm affinity estimate (log intensity, higher = more binding, comparable within an allelic series)"}]}
{"sequence": "CCGACGCC", "values": [{"measurement": "binding signal", "setting": "NKX2-5 [1]", "result": "8.82 upbm affinity estimate (log intensity, higher = more binding, comparable within an allelic series)"}, {"measurement": "binding signal", "setting": "VENTX [10]", "result": "8.14 upbm affinity estimate (log intensity, higher = more binding, comparable within an allelic series)"}, {"measurement": "binding signal", "setting": "VENTX [11]", "result": "8.37 upbm affinity estimate (log intensity, higher = more binding, comparable within an allelic series)"}, {"measurement": "binding signal", "setting": "VENTX [12]", "result": "8.23 upbm affinity estimate (log intensity, higher = more binding, comparable within an allelic series)"}, {"measurement": "binding signal", "setting": "NKX2-6 [6]", "result": "8.94 upbm affinity estimate (log intensity, higher = more binding, comparable within an allelic series)"}, {"measurement": "binding signal", "setting": "NKX2-6 [8]", "result": "9.35 upbm affinity estimate (log intensity, higher = more binding, comparable within an allelic series)"}, {"measurement": "binding signal", "setting": "NKX3-2 [16]", "result": "10.5 upbm affinity estimate (log intensity, higher = more binding, comparable within an allelic series)"}, {"measurement": "binding signal", "setting": "NKX2-5 [9]", "result": "8.73 upbm affinity estimate (log intensity, higher = more binding, comparable within an allelic series)"}, {"measurement": "binding signal", "setting": "NKX3-2 [17]", "result": "10.5 upbm affinity estimate (log intensity, higher = more binding, comparable within an allelic series)"}]}
